The values below come from PubChem BioAssay (Tox21).

The nature of assay [1]: qHTS assay to identify small molecule agonists of the peroxisome proliferator-activated receptor delta (PPARd) signaling pathway - cell viability counter screen (AID 743211). Also: nearly all actives have a fitted effect of over 55% in size. The essentials: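 Tox21 library compounds, delivered in DMSO, were incubated 17 h with PPARd-bla HEK293H cells; cytotoxicity was taken from CellTiter-Glo luminescence read 30 min after reagent addition.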
Background: qHTS replaces the single test concentration by a dilution series.

Assay [2] has as its target Peroxisome proliferator-activated receptor delta (Homo sapiens) (UniProt Q03181). Description: qHTS assay to identify small molecule agonists of the peroxisome proliferator-activated receptor delta (PPARd) signaling pathway (AID 743212; calls by dose curve). The essentials: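 Read-out: beta-lactamase FRET fluorescence after 2 h room-temperature incubation with LiveBLAzer B/G substrate. Cells were HEK293H carrying a UAS-bla reporter for PPARd, treated at 37 C with DMSO-dissolved compounds.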

Assay [3] can be described thus: qHTS assay to identify small molecule antagonists of the peroxisome proliferator-activated receptor delta (PPARd) signaling pathway - cell viability counter screen (AID 743213). Also: nearly all actives have a fitted effect of over 50% in size. The method in brief: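 PPARd-bla HEK293H cells (3000/well) got compound plus 300 nM L165041 agonist for 17 h at 37 C. Viability in the same wells came from CellTiter-Glo luminescence after 30 min at room temperature.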

Assay [4] is described as follows: qHTS assay to identify small molecule agonists of the vitamin D receptor (VDR) signaling pathway - cell viability counter screen (AID 743224). Also: series mostly up to about 63 µM; nearly all actives have a fitted effect of over 50% in size. The essentials: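 Compounds were pin-transferred onto VDR-bla cells plated 4 h earlier; following 16 h incubation at 37C, cell viability was quantified by CellTiter-Glo luminescence after 30 min at room temperature.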
Assay [5] in a line: qHTS assay to identify small molecule antagonists of the vitamin D receptor (VDR) signaling pathway - cell viability counter screen (AID 743225). Also: nearly all actives have a fitted effect of over 50% in size. The essentials:
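Same-well multiplex: following 16 h treatment of HEK 293T cells carrying a UAS-driven beta-lactamase reporter with compound and agonist (3 nM final), and a 2 h FRET substrate step, CellTiter-Glo was added and luminescence read after 30 min.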

The nature of assay [6]: qHTS assay to identify small molecule agonists of the NFkB signaling pathway - cell viability counter screen (AID 1159515; calls by dose curve; also: series mostly up to about 61 µM; nearly all actives have a fitted effect of over 55% in size). The essentials:
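Parallel cytotoxicity counter screen in ME-180 cells carrying an NFkB-response-element beta-lactamase reporter, 2,000 cells/well. Compound exposure lasted 5 hr at 37 C, 5% CO2. Cell viability was quantified by CellTiter-Glo luminescence.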

Assay [7] is described as follows: qHTS assay to identify small molecule agonists of the endoplasmic reticulum stress response signaling pathway (AID 1159516; active = well fitted activation curve with a large enough effect in the signal ratio in the repeat runs, not every such curve was filed as active; the % refers to the signal ratio). The essentials: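 Using a HeLa line with an ESRE-driven beta-lactamase gene, agonist activity was measured by FRET substrate fluorescence (460 and 530 nm emission) after cells were treated with compounds for 5 hr at 37 C and 5% CO2.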
Assay [8] is described as follows: qHTS assay to identify small molecule agonists of the endoplasmic reticulum stress response signaling pathway - cell viability counter screen (AID 1159517; calls by dose curve;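 also: HeLa cells carrying an ER stress response element beta-lactamase reporter; series mostly up to about 61 µM; nearly all actives have a fitted effect of over 50% in size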). The essentials: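 Steps: seed 1,500 ESRE-bla HeLa cells per well; incubate overnight at 37 C, 5% CO2; add compounds in DMSO for 5 hr; run FRET substrate 2 hr RT; add CellTiter-Glo, wait 30 min, read luminescence.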

A short description of assay [9]: qHTS assay to identify small molecule antagonists of the retinoid-related orphan receptor gamma (ROR-gamma) signaling pathway - cell viability counter screen (AID 1159520). Also: nearly all actives have a fitted effect of over 50% in size. The method in brief:
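Tet-on ROR gamma CHO cells were given compounds for 2 hr, then doxycycline hyclate at 1 uM final, and incubated 16 hr at 37 C. Viability was measured as ATP content by CellTiter-Glo luminescence.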

The target of assay [10] is Nuclear receptor ROR-gamma (Homo sapiens) (UniProt P51449). Description: qHTS assay to identify small molecule antagonists of the retinoid-related orphan receptor gamma (ROR-gamma) signaling pathway (AID 1159521; also: nearly all actives have a fitted effect of over 50% in size; also: potency is read from the fitted curve at half-maximal effect). The method in brief: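 Inducible-expression reporter assay: doxycycline (1 uM final) switched on RORγ in CHO cells bearing a ROR response element-luciferase construct, with test compounds present from 2 h beforehand. Decreased luminescence after 16 h defined antagonist activity.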

A short description of assay [11]: qHTS assay to identify small molecule agonists of the AP-1 signaling pathway - cell viability counter screen (AID 1159525; calls by dose curve; also: nearly all actives have a fitted effect of over 55% in size). The method in brief: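 Same-well cytotoxicity counter screen of the Tox21 10K library in ME-180 cells. The readout is ATP-dependent luminescence after 5 h compound treatment. Data are normalised to DMSO and tetra n-octyl ammonium bromide controls.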

Assay [12] in a line: qHTS assay to identify small molecule agonists of the AP-1 signaling pathway (AID 1159526; calls by dose curve).
Assay [13] can be described thus: qHTS assay to identify small molecule antagonists of the farnesoid-X-receptor (FXR) signaling pathway - cell viability counter screen (AID 743221; active = well fitted cell-killing curve with a large enough effect in the repeat runs, not every such curve was filed as active; also: nearly all actives have a fitted effect of over 50% in size). The essentials: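 Cytotoxicity is taken from ATP luminescence (CellTiter-Glo, 30 min, room temperature) in FXR-bla HEK 293T cells previously incubated 16 h at 37 C with compound and chenodeoxycholic acid at 50 uM final.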

Assay [14] has as its target Vitamin D3 receptor (Homo sapiens) (UniProt P11473). The assay is described as follows: qHTS assay to identify small molecule antagonists of the vitamin D receptor (VDR) signaling pathway (AID 743223; active = well fitted inhibition curve with a large enough effect in the signal ratio in the repeat runs, not every such curve was filed as active; the % refers to the signal ratio). The method in brief:
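Quantitative HTS in VDR-bla reporter cells stimulated with 1alpha,25-dihydroxyvitamin D3, 3 nM final. Compound exposure 16 h, 37C, 5% CO2. Read-out: beta-lactamase FRET substrate fluorescence, 2 h RT.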

For assay [15], the target named is Bile acid receptor (Homo sapiens) (UniProt Q96RI1). The assay is described as follows: qHTS assay to identify small molecule antagonists of the farnesoid-X-receptor (FXR) signaling pathway (AID 743217; active = well fitted inhibition curve with a large enough effect in the signal ratio in the repeat runs, not every such curve was filed as active; the % refers to the signal ratio). The method in brief: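 Screen of the Tox21 10K library in quantitative HTS format using FXR-UAS-bla HEK 293T reporter cells. Agonist chenodeoxycholic acid, 50 uM final, added with compounds; 16 h incubation at 37 °C; beta-lactamase FRET fluorescence measured.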

Assay [16] shares this target. The assay is described as follows: qHTS assay to identify small molecule agonists of the farnesoid-X-receptor (FXR) signaling pathway (AID 743220; active = well fitted activation curve with a large enough effect in the signal ratio in the repeat runs, not every such curve was filed as active; the % refers to the signal ratio). The essentials: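 FXR-UAS-bla HEK 293T cells carrying a UAS-driven beta-lactamase reporter were plated for 5 h at 37C/5% CO2, then exposed to DMSO-dissolved Tox21 10K compounds for 16 h at 37C. A LiveBLAzer B/G FRET substrate was loaded for 2 h at room temperature before fluorescence reading.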

The target of assay [17] is Vitamin D3 receptor (Homo sapiens) (UniProt P11473). The assay is described as follows: qHTS assay to identify small molecule agonists of the vitamin D receptor (VDR) signaling pathway (AID 743222; calls by dose curve). The method in brief: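 Fluorescence from cleaved LiveBLAzer B/G FRET substrate served as readout. VDR-bla cells had been treated 16 h at 37C with test compounds in DMSO, following a 4 h settling period, and substrate was loaded for 2 h at RT.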

Assay [18] addresses Peroxisome proliferator-activated receptor delta (Homo sapiens) (UniProt Q03181). Description: qHTS assay to identify small molecule antagonists of the peroxisome proliferator-activated receptor delta (PPARd) signaling pathway (AID 743215; active = well fitted inhibition curve with a large enough effect in the signal ratio in the repeat runs, not every such curve was filed as active; the % refers to the signal ratio;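 also: cells stimulated with agonist L165041 at 300 nM final during compound exposure; series mostly up to about 62 µM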). The essentials: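 Plated HEK293H PPARd-bla cells rested 5 h at 37 C and 5% CO2. Compound, then agonist L165041 at 300 nM final, was added; 17 h at 37 C followed. Substrate loading, 2 h room temperature, fluorescence measured.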

Assay [19] is described as follows: qHTS assay to identify small molecule agonists of the farnesoid-X-receptor (FXR) signaling pathway - cell viability counter screen (AID 743218). Also: nearly all actives have a fitted effect of over 45% in size. The essentials:
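Viability of FXR-bla HEK 293T cells is measured by ATP-based CellTiter-Glo luminescence following 16 h compound treatment at 37 C and a prior 2 h room-temperature beta-lactamase substrate step.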

Records with an inconclusive call do not appear. Calls of active or inactive are those of the source. Unless noted, calls follow the shape of the dose curve; as a rule, active = well fitted curve in the direction sought with a large enough effect in the repeat runs; inconclusive = weak or mixed curves; inactive = no such curve, though single readings can be large; an effect the other way counts as inactive or inconclusive.

Chain of Peroxisome proliferator-activated receptor delta (Homo sapiens) (Q03181 whole entry, looked up): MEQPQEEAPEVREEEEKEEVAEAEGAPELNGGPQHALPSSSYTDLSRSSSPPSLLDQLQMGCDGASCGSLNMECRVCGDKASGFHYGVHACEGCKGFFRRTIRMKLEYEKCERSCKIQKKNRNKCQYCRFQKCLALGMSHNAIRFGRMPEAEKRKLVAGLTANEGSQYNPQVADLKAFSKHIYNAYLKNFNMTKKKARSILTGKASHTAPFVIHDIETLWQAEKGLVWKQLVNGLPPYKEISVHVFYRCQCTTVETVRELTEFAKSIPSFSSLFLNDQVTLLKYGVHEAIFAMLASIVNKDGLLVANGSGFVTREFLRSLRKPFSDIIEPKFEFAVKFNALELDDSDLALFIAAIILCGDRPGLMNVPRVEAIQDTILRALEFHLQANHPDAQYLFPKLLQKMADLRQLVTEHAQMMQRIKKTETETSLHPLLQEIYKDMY
Chain of Bile acid receptor (Homo sapiens) (Q96RI1 whole entry, looked up): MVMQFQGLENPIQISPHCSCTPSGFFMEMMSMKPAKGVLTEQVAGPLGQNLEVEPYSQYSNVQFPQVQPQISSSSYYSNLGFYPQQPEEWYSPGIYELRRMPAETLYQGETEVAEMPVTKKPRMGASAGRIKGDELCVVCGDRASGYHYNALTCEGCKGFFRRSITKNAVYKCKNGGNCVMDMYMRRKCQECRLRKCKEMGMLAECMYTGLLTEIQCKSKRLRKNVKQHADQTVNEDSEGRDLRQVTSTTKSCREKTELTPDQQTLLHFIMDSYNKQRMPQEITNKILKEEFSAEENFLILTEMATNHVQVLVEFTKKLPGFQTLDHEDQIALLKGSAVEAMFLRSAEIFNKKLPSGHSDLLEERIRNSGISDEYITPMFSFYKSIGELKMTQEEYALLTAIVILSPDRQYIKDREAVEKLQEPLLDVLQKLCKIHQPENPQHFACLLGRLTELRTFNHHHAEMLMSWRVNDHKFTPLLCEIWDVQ
Chain of Vitamin D3 receptor (Homo sapiens) (P11473 whole entry, looked up): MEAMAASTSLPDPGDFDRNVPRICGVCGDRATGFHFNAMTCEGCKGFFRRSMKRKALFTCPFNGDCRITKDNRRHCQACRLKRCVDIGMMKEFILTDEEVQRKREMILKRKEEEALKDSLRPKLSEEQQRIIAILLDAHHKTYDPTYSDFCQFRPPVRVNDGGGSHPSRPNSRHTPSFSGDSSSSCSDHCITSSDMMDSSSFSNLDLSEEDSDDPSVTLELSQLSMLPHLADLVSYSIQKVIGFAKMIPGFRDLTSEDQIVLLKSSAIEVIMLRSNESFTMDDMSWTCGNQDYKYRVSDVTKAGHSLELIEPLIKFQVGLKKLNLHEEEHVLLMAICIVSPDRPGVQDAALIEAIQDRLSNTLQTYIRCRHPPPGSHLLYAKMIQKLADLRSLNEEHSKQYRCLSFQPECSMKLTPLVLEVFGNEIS

As for `COCCOCCOCCOCCOC`, the Potency entry in [1], in [3], in assay [4], in assay [5], in assay [6] and in assay [7] was “inactive” throughout. The Potency result in assay [9], in [10], in assay [11] and in assay [12] was “inactive” in each case. The compound was called inactive in assay [2] and in assay [8].

As for `Cn1c(NCCN(CCO)CCCc2ccc([N+](=O)[O-])cc2)cc(=O)n(C)c1=O`, the Potency result in assay [1], in [13], in [14], in assay [4], in assay [6] and in assay [7] was “inactive” each time. The Potency result in [9], in [10], in [11] and in assay [12] was “inactive” each time. Moreover, the outcome in assay [2] and in assay [8] was inactive.

Take `CCCCCCCCCCCCCCCC(=O)OC/C=C(C)/C=C/C=C(C)/C=C/C1=C(C)CCCC1(C)C`: the Potency result in assay [1], in [3], in [14], in assay [4], in [5] and in assay [6] was “inactive” in each case. The Potency entry in [7], in assay [9], in [10], in assay [11] and in [12] was “inactive” throughout. The compound was classed as inactive in [2], in assay [15], in [16], in assay [17] and in [8].

For the compound `CCCCCOC(=O)COc1cc(N2C(=O)C3=C(CCCC3)C2=O)c(F)cc1Cl`, the Potency result in assay [1], in assay [3], in assay [13], in assay [14], in assay [4] and in assay [6] was “inactive” throughout. Moreover, the Potency result in [7], in assay [9], in assay [10], in assay [11] and in [12] was “inactive” each time. For the same compound, the call in [17] and in assay [8] was inactive.

For `CC(C)NCC(O)COc1ccc(CC(N)=O)cc1` (stereo not given), the Potency result in [1], in [3], in assay [13], in assay [4], in assay [5] and in [6] was “inactive” each time. The Potency entry in [7], in assay [9], in assay [10], in assay [11] and in assay [12] was “inactive” each time. Further, the outcome in [17] and in assay [8] was inactive.

Regarding `CCCCCC(CO)CCC` (stereo not given), the Potency entry in assay [1], in assay [19], in assay [13], in assay [4], in [5] and in assay [6] was “inactive” in each case. The Potency entry in assay [7], in [9], in [10], in assay [11] and in assay [12] was “inactive” each time. Also, the call in [18], in assay [17] and in assay [8] was inactive.

As for `CC(C(=O)O)c1ccc(-c2ccccc2)c(F)c1` (stereo not given), the Potency entry in [1], in [3], in assay [19], in assay [13], in assay [14] and in assay [4] was “inactive” throughout. Also, the Potency result in assay [5], in [6], in assay [7], in assay [9], in assay [10] and in assay [11] was “inactive” throughout. In assay [12], the Potency entry was “inactive”. Also, the compound was called inactive in assay [18], in [17] and in assay [8].

Regarding `Nc1cnn([C@@H]2O[C@H](CO)[C@@H](O)[C@H]2O)c(=O)n1`, the Potency result in assay [1], in [13], in [14], in assay [4], in assay [5] and in [6] was “inactive” throughout. Further, the Potency result in assay [7], in assay [9], in [11] and in assay [12] was “inactive” throughout. Moreover, the outcome in assay [2], in [16], in [17] and in assay [8] was inactive. In addition, the Potency in assay [10] was 21.7 µM (active).

Take `CCCC(C)C`: the Potency entry in assay [1], in assay [13], in assay [14], in assay [4], in assay [5] and in assay [6] was “inactive” each time. Besides, the Potency result in assay [7], in [9], in assay [10], in assay [11] and in [12] was “inactive” throughout. The call in [2], in assay [18], in [17] and in [8] was inactive.

Take `C[Si](C)O[Si](C)(C)O[Si](C)(C)O[Si](C)C`: the Potency entry in assay [1], in [3], in [19], in [13], in assay [4] and in assay [5] was “inactive” each time. In addition, the Potency result in assay [6], in [7], in assay [9], in assay [10], in assay [11] and in [12] was “inactive” in each case. Further, the outcome in assay [17] and in assay [8] was inactive.
